# Screening results (PubChem)
# HTR5A ag: activates human HTR5A in OPRM1-OPRD1 agonist counter-screen | HTR5A agonist assay, luminescence, cell-based | P47898 | AID 504692 | activation, % at 9.3 µM | 340,000 tested, 0.61% active; in the data active = activation mostly above about 9.5%, no sharp cut-off; inactive = mostly below about 7.6%;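 note: 0% = cells with vehicle only and 100% = reference agonist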
# MOR-DOR inv ag: inverse agonists of human mu-delta opioid receptor heterodimerization | inhibition, % at 9.3 µM | P35372+P41143 | 340,000 tested, 0.21% active | cell-based MOR-DOR heterodimer luminescence, inverse agonism; in the data active = inhibition above about 22%, passing the limit was not always enough;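 note: 0% = cells with DMSO and 100% = wells without cells with DMSO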
# Target sequence (P35372 whole entry, looked up): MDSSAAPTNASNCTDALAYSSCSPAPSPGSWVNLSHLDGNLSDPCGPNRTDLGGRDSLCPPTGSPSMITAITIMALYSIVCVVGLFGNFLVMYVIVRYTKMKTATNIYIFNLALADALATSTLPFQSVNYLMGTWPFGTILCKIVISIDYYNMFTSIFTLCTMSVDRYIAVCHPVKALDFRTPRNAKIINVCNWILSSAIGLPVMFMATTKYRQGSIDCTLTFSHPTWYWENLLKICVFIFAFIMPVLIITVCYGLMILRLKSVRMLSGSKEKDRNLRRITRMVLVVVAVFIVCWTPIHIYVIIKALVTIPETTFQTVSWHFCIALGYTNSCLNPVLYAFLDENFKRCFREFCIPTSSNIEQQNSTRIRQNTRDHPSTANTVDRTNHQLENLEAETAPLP
# Target sequence (P41143 whole entry, looked up): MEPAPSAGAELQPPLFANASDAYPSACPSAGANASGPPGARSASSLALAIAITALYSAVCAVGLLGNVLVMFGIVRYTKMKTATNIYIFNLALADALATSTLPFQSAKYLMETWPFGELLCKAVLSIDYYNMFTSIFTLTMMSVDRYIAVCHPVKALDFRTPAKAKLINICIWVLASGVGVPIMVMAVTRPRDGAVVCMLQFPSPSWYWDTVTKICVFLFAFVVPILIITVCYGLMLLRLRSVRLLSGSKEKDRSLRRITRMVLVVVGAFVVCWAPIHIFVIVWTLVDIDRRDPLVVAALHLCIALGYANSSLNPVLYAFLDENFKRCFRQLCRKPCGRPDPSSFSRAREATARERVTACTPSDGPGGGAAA
# HTR5A inv ctr: HTR5A inverse agonism, opioid heterodimer counter-screen; HTR5A cell line, luminescence; inhibition, % at 9.3 µM; 340,000 tested, 0.083% active; in the data active = inhibition mostly above about 23%, no sharp cut-off; inactive = mostly below about 18%;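 note: 0% = cells with DMSO and 100% = no-cell wells with DMSO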
# MOR-DOR ag-1: agonists of human mu-delta opioid receptor heterodimerization | P35372+P41143 | 340,000 tested, 0.3% active | activation, % at 9.3 µM | cells, OPRM1-OPRD1 heterodimerization, luminescence;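 note: 0% = vehicle-treated cells and 100% = reference agonist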
# MOR-DOR ag-2: counter-screen for HTR5A agonists: OPRM1-OPRD1 heterodimerization agonism | activation, % at 9.3 µM | shares compounds with HTR5A ag | U2OS counter-screen cells, complementation luminescence, 3 h | 800 tested, 13% active | AID 504913
# HTR5A ag conf: confirmation of human HTR5A agonists; 800 tested, 17% active; activation, % at 9.3 µM; HTR5A agonist cell assay, luminescence; shares compounds with HTR5A ag; AID 504915; in the data active = activation above about 17%;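 note: 0% = cells with vehicle only and 100% = full reference agonist response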
# Numbers without * were called inactive; / = no result shown. Shown are actives, neighbours in structure and some others; about 1.1% of the full set was active somewhere. Cut-off read from the data, not from the text of the source, unless noted: active = activation above about 18%; inactive = the rest.
SMILES,HTR5A ag,MOR-DOR inv ag,HTR5A inv ctr,MOR-DOR ag-1,MOR-DOR ag-2,HTR5A ag conf
CC(=NCC1CCCO1)c1c(O)n(-c2ccccc2C)c(=O)[nH]c1=O (stereo not drawn),-1,12,13,-2,/,/
COC(=O)C1=C(c2cccc(C#N)c2)C[C@@H]2CC[C@H]1N2C(=O)NCCNC(C)=O,0,0,-2,0,/,/
CCC(CO)(C(=O)OC1CC2CCC(C1)N2C)c1ccccc1 (stereo not drawn),16*,-6,1,1,0,-1
CC(=O)N1CC(=O)Nc2ccc(F)cc2C1c1ccccc1 (stereo not drawn),5,9,-18,-2,/,/
CC12CCC(=O)C=C1C=CC1C2CCC2(C)C(O)CCC12 (stereo not drawn),3,2,-10,0,/,/
c1ccc2c(NC3=NCCS3)cccc2c1,18*,-12,-43,3,1,21*
COC(=O)C1=C(c2ccc(OC)c(OC)c2)C[C@@H]2CC[C@H]1N2C(=O)NC1Cc2ccccc2C1,5,4,1,-1,/,/
Cc1cc(O)c2c(c1)OC(C)(C)C1=C2CC(C)CC1 (stereo not drawn),15*,-62,-25,12,7,5
CC(N)Cc1c[nH]c2ccc(O)cc12 (stereo not drawn),35*,12,-186,-2,2,60*
COP(=O)(OC)Oc1ccc(C(O)C(Cl)(Cl)Cl)cc1 (stereo not drawn),-1,11,11,-2,/,/
